Hits are enriched below; roughly 19% of the tested compounds scored in any of these assays.
TDP1 cell noCPT: qHTS for Inhibitors of human tyrosyl-DNA phosphodiesterase 1 (TDP1): qHTS in cells in absence of CPT; DT40 Tdp1-/- hTDP1 cells, no CPT, ATP luminescence, 48 h; Potency, µM (titrated, usually from 46.2 µM), for inactives: top-dose activity change, negative = growth inhibition, hits mostly inhibitors; 420,000 compounds, 15% hits; AID 686978, 2013; further: potency means the concentration at half of the fitted maximal effect; nearly all actives have a fitted effect of over 55% in size
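Growth kinetics read by CellTiter-Glo luminescence after ≥48 hr at 37 °C. Cells: DT40 Tdp1-/- stably carrying human TDP1, 400 per well, compound exposure in the absence of CPT (DMSO vehicle).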
HT1080-NT tox: kills 2HG-producing HT-1080-NT fibrosarcoma cells. HT-1080-NT fibrosarcoma viability, CellTiter-Glo ATP luminescence, 48 h. Potency, µM (top dose mostly 46.1 µM), for inactives: at the highest dose activity, negative = less viability, usual class: cytotoxic. 360,000 compounds, 1.6% hits;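 further: NT is the 2HG producing partner of a matched IDH1 knockdown line; potency means the concentration at half of the fitted maximal effect; 0% = DMSO-treated cells and -100% = media-only wells without cells; nearly all actives have a fitted effect of over 55% in size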
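Read-out is CellTiter-Glo luminescence after 10 minutes at room temperature, following 48 hours' compound treatment of HT-1080-NT cells (750 cells/well, RPMI, 5% FBS, 37 degrees C).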
IL-1B inflam inh: inflammasome signaling inhibition, IL-1 beta readout; THP-1 LPS/ATP IL-1B secretion, AlphaLISA, 16 h; active compounds read low; activity change, % at 57.5 µM; 360,000 compounds, 4.7% hits; in the data active means activity change below about -50%; inconclusive means mostly about -30% to -49%
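THP-1 cells pretreated 1 hr with compounds (up to 57.5 uM final), then stimulated with LPS (250 ng/mL final) plus ATP (1.25 mM final); secreted IL-1B measured by AlphaLISA after 16 hr, decreased signal indicating inhibition.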
ELG1 DNA repair: inhibitors of ELG1-dependent DNA repair in HEK293T cells; HEK293T ELG1-luciferase reporter, luminescence, 16 h; DNA damage induced by 5-fluorouridine; Potency, µM (highest dose often 46.1 µM), for inactives: at the highest dose activity change, negative = inhibition, usual class: inhibitors; 330,000 compounds, 2.3% hits; AID 504467; further: potency means the concentration at half of the fitted maximal effect; nearly all actives have a fitted effect of over 55% in size
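Step one: seed 2,000 cells per well. Step two: pin-transfer compound or DMSO alongside 5-fluorouridine. Step three: incubate 16 hr, 37 °C, 5% CO2. Step four: add ONE-Glo, wait 30 min, read luminescence.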
HT1080 IDH1KD tx: kills HT-1080 cells with IDH1 knockdown; HT-1080 IDH1 knockdown viability, ATP luminescence, 48 h; 360,000 compounds, 2% hits; Potency, µM (top dose mostly 46.1 µM), for the others: at the top dose activity, negative = toxicity, usual class: cytotoxic;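 further: potency means the concentration at half of the fitted maximal effect; 0% = DMSO wells and -100% = cell-free medium wells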
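Assay cells: HT-1080 with IDH1 knockdown, 750 per well, RPMI/5% FBS. Exposure: 48 h at 37 °C following 2 h pre-incubation. Read: CellTiter-Glo luminescence; fitted concentration-response, curve class assigned.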
DT40 TDP1 CPT: growth inhibition of DT40 Tdp1-/-;hTDP1 cells with camptothecin (screen for TDP1 inhibitors). Potency, µM (highest dose often 46.2 µM), for inactives: at the top dose activity change, negative = growth inhibition, hits mostly inhibitors. 420,000 compounds, 12% hits. AID 686979. chicken DT40 Tdp1-/-;hTDP1 cells + 20 nM CPT, ATP luminescence, 48 h; further: potency means the concentration at half of the fitted maximal effect; nearly all actives have a fitted effect of over 55% in size
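Cell growth measured by CellTiter-Glo luminescence after a minimum 48 h, 37 C compound exposure with 20 nM CPT in Tdp1-knockout DT40 cells stably expressing hTDP1, seeded 400/well; qHTS titration format.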
The depositor's hits bear a star; ? = inconclusive; nt = no result given; [ ] = dose if it differs, or a comment. Unless noted, the call rests on the fitted dose curve; in most records, active means well fitted curve in the direction sought with a large enough effect; inconclusive means small, poorly fitted or top-dose-only effect, or another doubt; inactive means no such curve, though single readings can be large; an effect the other way counts as inactive or inconclusive. Unless noted, on the % scale 0 is the no-effect control and ±100 the full control effect.

SMILES	TDP1 cell noCPT	HT1080-NT tox	IL-1B inflam inh	ELG1 DNA repair	HT1080 IDH1KD tx	DT40 TDP1 CPT
COc1ccc(Cl)cc1NC(=O)c1cc(-c2ccccc2O)n[nH]1	15µM*	-2%	-12	13%	-3%	?
COc1ccc(-n2nc([N+](=O)[O-])c(=NCCC3=CCCCC3)n2O)cc1	?	-14%	-55*	?	-12%	21µM*
Cc1ccc(NC(=O)Cn2cc(S(=O)(=O)N3CCN(c4ccccc4F)CC3)c3ccccc3c2=O)cc1F	-29%	nt	nt	nt	nt	-20%
Cc1onc(-c2c(F)cccc2Cl)c1C(=O)Nc1sc2c(c1C#N)CCC(C(C)(C)C)C2 (stereo not given)	16µM*	-7%	?	?	-29%	?
CS(=O)(=O)c1cccc(C(=O)Nc2ccc(-c3nc4ccccc4[nH]3)cc2)c1	7.3µM*	12µM*	-4	26%	12µM*	8.2µM*
CCNC(=S)NNC(=O)c1cc(C2CC2)nc2ccccc12	-16%	?	-11	5%	?	?
COc1ccc(CCNC(=O)COc2nncc3ccccc23)cc1	20%	4%	-28	5%	6%	5%
COC(=O)c1[nH]c2ccc(C)cc2c1NC(=O)CN1CCN(c2ccc(F)cc2)CC1	16µM*	0%	-6	9.2µM*	4%	11µM*
CC(=O)C1=C(C)N(c2ccccc2)C(=O)C1(NS(=O)(=O)c1ccc(N)cc1)C(F)(F)F (stereo not given)	-5%	-2%	18	-2%	1%	14%
CCc1nc(OCc2ccccc2)c2sc3nc4c(cc3c2n1)COC(C)(C)C4	?	14%	-8	1%	7%	29µM*
CC(=O)Nc1ccc(S(=O)(=O)NCCC(=O)NCc2ccncc2)cc1	-4%	-1%	5	2%	4%	-11%
COc1ccc(CNC(=O)c2cc3sccc3n2Cc2ccc(F)cc2)cc1	?	nt	nt	nt	nt	-25%
CC(C)CCn1c(N2CCCC2)nc2c1c(=O)n(C)c(=O)n2C	21µM*	-3%	43	-6%	-7%	?
Cc1cc(=O)n2c(nc3ccccc32)s1	-17%	8%	-3	nt	10%	-19%
Cc1ccsc1C(=O)C1CCCN(Cc2cc(F)ccc2-n2cccn2)C1 (stereo not given)	12µM*	-30%	-19	?	-17%	9.2µM*
COc1ccc(NC(=O)COC(=O)CCc2ccc(S(=O)(=O)N3CCOCC3)cc2)cc1OC	1%	5%	3	?	1%	-5%
CCC1Oc2ccc(C)cc2N(CC(=O)NCc2ccccc2OC)C1=O (stereo not given)	-23%	-1%	0	1%	3%	-8%
CCOc1ccc(C2CC(=O)N(Nc3ccc([N+](=O)[O-])cc3[N+](=O)[O-])C2=O)cc1 (stereo not given)	11%	5%	-14	-14%	-1%	11%
CCOc1ccc(S(=O)(=O)N2CCN(Cc3ccc4c(c3)OCO4)CC2)cc1C	-18%	7%	-16	-3%	0%	-21%
COc1ccc(NC(=O)COC(=O)CN2C(=O)C3CCCCC3C2=O)cc1 (stereo not given)	-9%	5%	21	nt	4%	-9%
Cc1csc(NC(=O)C(C)Oc2ccc(Br)cc2)n1 (stereo not given)	?	-1%	-14	-13%	-24%	-20%
Cc1ccsc1C(=O)N1CCCC(CO)(Cc2ccccc2)C1 (stereo not given)	-24%	-3%	52	-4%	1%	?
C(=Cc1nc2ccccc2o1)c1ccc2c(c1)OCO2	?	-25%	19	nt	?	-12%
COc1ccc(NC(=O)c2cccc3c(-c4ccc(OC)cc4C)coc23)cc1	?	?	23	nt	?	?
O=C(Cn1c(SCc2ccc(F)cc2)nc2cccnc21)Nc1ccccc1F	26µM*	nt	nt	nt	nt	?
SMILES	TDP1 cell noCPT	HT1080-NT tox	IL-1B inflam inh	ELG1 DNA repair	HT1080 IDH1KD tx	DT40 TDP1 CPT
CCOc1ccc(N(CC(=O)Nc2cccnc2)S(=O)(=O)c2ccc(C)cc2)cc1	?	-16%	-12	21%	-19%	-14%
COc1ccccc1C(CCNCc1ccccc1)c1ccc(OC(C)C)cc1 (stereo not given)	21µM*	?	-89*	?	?	16µM*
CCOC(=O)c1c(C2CC2)csc1NC(=O)COC(=O)c1ccc[n+]([O-])c1	?	1%	-3	12%	1%	-30%
CCCCCCn1c2c(c(=N)c3c1CCC3)CCC2	0.26µM*	1.6µM*	?	?	1.6µM*	0.41µM*
COc1ccc(CNC(NC(=O)c2ccccc2)(C(F)(F)F)C(F)(F)F)cc1	?	1%	12	-16%	-1%	?
Cc1c(C(=O)NCc2ccc(F)cc2)oc2ccc(S(=O)(=O)N3CCCCC3)cc12	?	nt	nt	nt	nt	23µM*
Cc1ccc(CNC(=O)Cn2c(-c3cccs3)cc3cc(Cl)ccc32)cc1	23µM*	nt	nt	nt	nt	?
CCc1ccc(-c2ccc(SCc3ccccn3)nn2)cc1	?	-13%	?	?	-10%	4%
COc1ccc2c(-c3cc4ccc(OCc5ccc(F)cc5)cc4oc3=O)cc(=O)oc2c1	12µM*	18%	-9	4%	5%	7.3µM*
C/C(=N\NC(=O)c1ccc(N/N=C(\C)c2ccncc2)cc1)c1ccncc1	21µM*	-7%	-82*	23µM*	-25%	?
COC(=O)C[C@@H]1CC[C@H](NS(=O)(=O)c2ccccc2F)[C@@H](CO)O1	15%	4%	1	nt	19%	5%
CCOc1ccc(NCc2ccccc2OCc2cccc(F)c2)cc1	?	?	-54*	?	?	?
O=[N+]([O-])c1cc(/C=N/n2cnnc2)ccc1N1CCCC1	-17%	-3%	10	-12%	5%	-2%
O=C(NCCC(=O)N1CCN(c2ccccn2)CC1)c1ccc([N+](=O)[O-])cc1	3%	5%	19	1%	7%	-19%
Cn1c(=O)nc2n(Cc3ccccc3)c3cccc(Cl)c3cc-2c1=O	29µM*	15%	11	14%	20%	?
